Compounds without any hit were thinned out: in the full panel of roughly 83,000, 20% have a hit.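 Cells were grown in 96-well plates and exposed to the test compound at a single concentration for 48 hours; results are reported as percent growth, with values below 10 considered active.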 Activity calls are given as the source filed them.

This assay concerns OVCAR-5 ovarian. The experiment in a line: NCI-60 one-dose screen, 48 h (100 = growth as untreated, 0 = no growth, -100 = all killed). Particulars: 10 µM. As for the experimental part:
Growth inhibition of the OVCAR-5 human tumor cell line is measured as a screen for anti-cancer activity. Cells are grown in 96 well plates and exposed to the test compound for 48 hours. Compounds are tested at a single concentration, which is 10^-5 M for most compounds. The reported endpoint is percent growth (GI% or GIPRCNT), where numbers from 0 - 100% represent growth inhibition, and numbers from -100% - 0 represent cell death. For example, a value of 40 represents 60% growth inhibition. A value of 0 means no net growth occurred over the course of the experiment. A value of -40 indicates 40% of cells at the beginning of the experiment died by the end of the experiment. A value of -100 means all cells are dead at the end of the experiment.
NCI-60 Human Tumor Cell Lines Screen was performed using the standard one-dose NCI protocol, which is described in more detail at https://dtp.cancer.gov/discovery_development/nci-60/default.htm.
Compounds with GIPRCNT values below 10 were considered active. Activity score was based on GIPRCNT using the following formula: […]
Score is 0 for GIPRCNT values of 100 or above, 50 for GIPRCNT values of 0, and 100 for GIPRCNT values of -100.
`O=C1/C(=C\c2ccc(Br)cc2)CN(C(=O)c2ccccc2F)C/C1=C\c1ccc(Br)cc1`: the growth was 69.4% (inactive).
For the molecule `CCN(CC)CCC(CNc1c(C)cnc2cc(Cl)ccc12)c1ccc(Cl)c(Cl)c1` (stereo not given), the growth was 58.3% (inactive).
With `COc1ccc(-c2nn(-c3cccc(NC(=O)Nc4cc(C(F)(F)F)cc(C(F)(F)F)c4)c3)cc2-c2ccncc2)cc1Cl`, the growth was 18.7% (inactive).
On to `Cc1cc(Cl)nc(N(CCCNc2ccnc3cc(Cl)ccc23)Cc2cccs2)n1`, for which the growth is 31.8% (inactive).
For the molecule `O=C(CCCCCCC(=O)Nc1cccnc1)NO`, the growth is 60.8% (inactive).
`C=C(Cl)[C@@](Cl)(CBr)CC[C@@H](Br)C(C)(C)Cl`: the growth was -46.3% (active).
As to `c1ccc(CO[C@H]2CO[C@H]3[C@@H]2OC[C@H]3OCc2ccccc2)cc1`, the growth was 99.6% (inactive).
For the molecule `O=c1oc2cc(OS(=O)(=O)c3ccccc3)ccc2c2c1CCCCC2`, the growth is 83% (inactive).
`Cc1ccc(-c2n[nH]c(=O)c3noc(-c4ccc(C)cc4)c23)cc1`: the growth was 66.2% (inactive).
Consider `CCCCCCCNc1nc(C=O)ncc1-c1ccc(C(F)(F)F)cc1`, for which the growth was 103% (inactive).
Regarding `CN(C)N=Nc1nn(C(=O)Nc2ccc(Cc3ccccc3)cc2)c2ccccc12`, the growth is 71% (inactive).
Regarding `CCOC(=O)C1(CC(C)C)CCOC1=O` (stereo not given), the growth was 97% (inactive).
The result for `O=C(N/N=C/c1ccccc1)C(Oc1ccccc1)c1ccccc1` (stereo not given) reads 101% (inactive).
As to `COC(=O)C1(C)Cc2cc(OC(C)=O)c(OC(C)=O)cc2N1` (stereo not given), the growth is 118% (inactive).
For the molecule `O=C1/C(=C\c2ccccc2)CN(C(=O)c2ccccc2)C/C1=C\c1ccccc1`, the growth is 70.5% (inactive).
The result for `COc1ccc(Cn2c(C(N)=O)cc3c2-c2nc(N)ncc2CCC3)cc1` reads 87.7% (inactive); that for `COc1ccc(-c2nn(-c3cccc(NC(=O)Nc4cccc(C(F)(F)F)c4)c3)cc2-c2ccncc2)cc1Cl`, 56.1% (inactive); that for `COc1cc(-c2cc(/C=C3\C(=O)Nc4cc(Cl)ccc43)[nH]n2)cc(OC)c1OC`, 65% (inactive).
The result for `COc1cc(CNc2ccccc2C(=O)N2CCN(C(=O)c3cc(-c4cc(OC)c(OC)c(OC)c4)n4nc(-c5ccccc5)cc4n3)CC2)cc(OC)c1OC` reads 88.1% (inactive).
Turning to `CC(C)=NNc1ncnc2c1ncn2C1OC(CO)C(O)C1O` (stereo not given), the growth was 49.2% (inactive).
Regarding `CS(=O)(=O)Nc1cccc(-c2cc(-c3ccccc3Cl)c(C#N)c(N)n2)c1`, the growth was 56.3% (inactive).
With `Nc1ccc2c(c1)Cc1cc(N)c(Br)cc1-2`, the growth was 113% (inactive).
Regarding `Cc1cc(C)c2c(n1)sc1c(Nc3ccc(Cl)cc3)ncnc12`, the growth is 29% (inactive).
Regarding `Cn1c([N+](=O)[O-])cnc1/C=C1\Oc2ccccc2C1=O`, the growth was 0.959% (active).
The result for `COc1cc([C@@H]2c3cc4c(cc3C(Br)[C@H]3COC(=O)[C@H]23)OCO4)cc(OC)c1OC` (stereo not given in full) reads 24.7% (inactive).
With `COc1ccc(-c2nc3sccn3c2-c2nc3c([nH]2)C(=O)c2ccccc2C3=O)cc1`, the growth was 89.8% (inactive).
Turning to `CN(C)CCNC(=O)c1cccn2c(=O)c3cc4ccccc4cc3nc12`, the growth is 29.6% (inactive).
The result for `O=C(Nc1ccc(Cl)c([N+](=O)[O-])c1)Nc1nc2ccccc2s1` reads 103% (inactive); that for `COC(=O)C1=NNC(=S)N(c2cc(C)[nH]n2)C(=O)C1`, 108% (inactive); that for `Cc1cc2ccccc2nc1-c1ccccc1F`, 106% (inactive).
Regarding `CC1(C)Cc2c(sc3ncn4nc(-c5ccc(O)cc5)nc4c23)CO1`, the growth is 86.6% (inactive).
In the case of `CCC(=O)N1C/C(=C/c2ccc(OC)cc2)C(=O)/C(=C/c2ccc(OC)cc2)C1`, the growth was 96.1% (inactive).
The result for `COc1ccc(C2CC(c3ccc(N(C)C)cc3)=NN2c2ccc(S(N)(=O)=O)cc2)cc1` (stereo not given) reads 84.3% (inactive); that for `CS(=O)(=O)Nc1ccc(Nc2c3ccccc3nc3cc(N)ccc23)cc1`, 56.6% (inactive).
Regarding `CSc1nn(-c2ccccc2)c2ncnc(Oc3ccc(C)cc3)c12`, the growth was 92.5% (inactive).
`COc1cc(NC(=O)CSc2nc3ccccc3c(=O)n2CCc2ccccc2)cc(OC)c1OC`: the growth is 65.9% (inactive).
The result for `COc1ccc(/C(=C2\O[C@@H]([C@H]3COC(C)(C)O3)[C@H]3OC(C)(C)O[C@@H]23)c2cc(OC)c(OC)c(OC)c2)cc1O` reads 95.4% (inactive).
Take `Clc1ccccc1N=Cc1ccc2c(c1)OCO2`: the growth is 105% (inactive).
On to `C[C@]12CC[C@@H]3c4ccc(O)cc4C[C@@H](O)[C@H]3[C@@H]1CC[C@@H]2O`, for which the growth is 111% (inactive).
For `CCN(CC)CCCOCCCNc1cc(OC)cc2cccnc12`, the growth was 102% (inactive).

These data come from PubChem BioAssay (NCI).
